Sampled rows, rich in hits. Any-hit rate of the full collection: about 4.1%.
MBD2 inh: inhibitors of human MBD2 binding to methylated oligonucleotide; Q9UBB5; TR-FRET; inhibition, % at 4.4 µM; 0.31% of 370,000 active; AID 686964; in the data active means inhibition above about 13%
Target sequence (Q9UBB5 whole entry, looked up): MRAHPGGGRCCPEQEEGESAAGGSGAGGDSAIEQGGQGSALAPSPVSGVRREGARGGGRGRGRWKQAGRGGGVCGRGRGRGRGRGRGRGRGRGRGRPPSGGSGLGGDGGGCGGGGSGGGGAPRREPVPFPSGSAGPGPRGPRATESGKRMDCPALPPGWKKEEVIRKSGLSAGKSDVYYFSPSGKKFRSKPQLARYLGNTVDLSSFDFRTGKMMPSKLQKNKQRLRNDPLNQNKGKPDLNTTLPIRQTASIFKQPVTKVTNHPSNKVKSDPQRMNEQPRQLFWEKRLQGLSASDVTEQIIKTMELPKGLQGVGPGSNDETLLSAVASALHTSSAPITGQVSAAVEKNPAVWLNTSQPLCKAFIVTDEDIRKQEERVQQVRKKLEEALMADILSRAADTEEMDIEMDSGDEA
LEDGF integ inh: blocks HIV-1 LEDGF/p75-dependent DNA integration | AID 743269 | 0.64% of 370,000 active | inhibition, % at 3.7 µM | TR-FRET IN-LEDGF/p75 DNA integration, Eu/Cy5;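 active means inhibition above the screen-wide mean plus 3 SD, cut at about 13% in these data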;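 further: signal is the Cy5 over europium emission ratio at 671 and 618 nm; 0% = plate median of compound wells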
ABHD5 PLIN5 PPI: inhibitors of human ABHD5-perilipin-5 interaction. Q00G26+Q8WTS1. Split G. princeps luciferase complementation, luminescence, 4 h. inhibition, % at 4 µM. 0.78% of 360,000 active;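 active means inhibition above the mean inhibition across every tested compound plus 3 SD, cut at about 22% in these data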;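 further: 0% = DMSO only wells and the 100% control is not disclosed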
rCAG RNA binder: binds r(CAG) RNA repeats | r(CAG) RNA repeat, TO-PRO-1 dye displacement fluorescence | inhibition, % at 3 µM | 1.3% of 370,000 active;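 active means inhibition above the plate cutoff, the mean of all test compounds on that plate plus 3 SD, cut at about 35% in these data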;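 further: 0% = DMSO alone and 100% = 100 µM mitoxantrone as full dye displacement; higher means more dye released from RNA so lower well fluorescence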
PRMT1 inh: blocks human protein arginine methyltransferase 1 | recombinant PRMT1, activity-based probe fluorescence polarization | inhibition, % at 2.79 µM | Q99873 | 1.3% of 370,000 active | AID 652257;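 active means inhibition above about 21% made by adding two undisclosed values, limit read from the data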
UHRF1 binding: UHRF1 methyl-DNA binding inhibition; Q96T88; UHRF1 binding to methylated oligo, TR-FRET; inhibition, % at 4.4 µM; 0.75% of 370,000 active;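 further: UHRF1 SRA domain binding a hemimethylated CpG hairpin DNA probe; 0% = median of test compound wells and 100% = reference inhibitor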
rCAG bind conf: r(CAG) RNA repeat binding, confirmation; shares compounds with rCAG RNA binder; TO-PRO-1 dye displacement fluorescence; inhibition, % at 3 µM; 70% of 4,300 active;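 active means inhibition above a per-plate cutoff, the mean inhibition of sample wells plus 3 SD, cut at about 35% in these data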;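 further: loss of TO-PRO-1 fluorescence as compound displaces dye from 1x1 AA loop RNA; 0% = DMSO only wells and 100% = 100 µM mitoxantrone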
DNA CAG counter: counter-screen for rCAG RNA binders: DNA CAG dye complex inhibitors. d(CAG) DNA oligo TO-PRO-1 dye displacement, fluorescence. inhibition, % at 3 µM. shares compounds with rCAG RNA binder. 94% of 4,300 active;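 active means inhibition above its plate's cutoff, the mean test-well inhibition plus 3 SD, cut at about 4.8% in these data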;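 further: 0% = DNA dye mix with DMSO and 100% = 100 µM mitoxantrone; hits displace the dye from DNA and so lower well fluorescence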
PRMT1 inh conf: confirmation of human PRMT1 inhibitors; 42% of 3,300 active; inhibition, % at 2.79 µM; AID 687036; recombinant His-PRMT1, activity-based probe fluorescence polarization; shares compounds with PRMT1 inh;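 active means mean inhibition across replicates above the hit cutoff derived for the earlier primary screen, cut at about 22% in these data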
UHRF1 DNA bind: inhibits human UHRF1 binding to methylated oligonucleotide, MBD2 counter-screen | TR-FRET | 25% of 1,000 active | AID 720530 | inhibition, % at 4.4 µM | shares compounds with MBD2 inh;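 further: UHRF1 SRA domain binding a labeled hemimethylated CpG hairpin DNA; 0% = vehicle only and 100% = reference inhibitor with vehicle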
MBD2 DBD conf: MBD2-DBD methyl-DNA binding inhibition, TR-FRET confirmation | shares compounds with MBD2 inh | TR-FRET MBD2-DBD binding to methylated oligonucleotide | inhibition, % at 4.4 µM | 26% of 1,000 active | AID 720531; in the data active means inhibition above about 14%
* marks the source's active call; other numbers are inactive results; / = no result shown. Unless noted, no stated cut-off is given here; in the data, active means inhibition above about 21%; inactive means the rest.

SMILES	MBD2 inh	LEDGF integ inh	ABHD5 PLIN5 PPI	rCAG RNA binder	PRMT1 inh	UHRF1 binding	rCAG bind conf	DNA CAG counter	UHRF1 DNA bind	MBD2 DBD conf	others
O=C(CSc1nc2ccccc2s1)Nc1cc(S(=O)(=O)N2CCOCC2)ccc1O	8.1	-2.8	-0.8	48.8*	37.7*	0.7	39.7*	15.9*	/	/	PRMT1 inh conf=40.1*
O=C(O)/C=C/c1ccc([N+](=O)[O-])o1	2.9	12.2	2.3	1.6	13.0	12.3	/	/	/	/
COc1ccc(CCNC(=O)/C=C/c2ccco2)cc1	-2.1	3.8	7.3	5.2	6.1	-0.1	/	/	/	/
O=C1NC(=S)S/C1=C\C=C\c1ccc([N+](=O)[O-])o1	74.2*	81.4*	18.4	67.1*	42.9*	94.5*	70.0*	35.6*	90.4*	47.4*	PRMT1 inh conf=28.1*
CCc1ccc(Cn2c(=O)n(Cc3ccc(C(=O)NCCCOC)cc3)c(=O)c3ccccc32)cc1	-2.8	0.2	/	8.1	1.7	0.2	/	/	/	/
CCCC(C(=O)O)n1c(O)c(C=C2N=c3ccccc3=N2)sc1=S (configuration not stated)	-0.8	-3.1	-6.1	57.8*	26.3*	-4.5	54.3*	17.3*	/	/	PRMT1 inh conf=2.5
O=C(CNC(=O)/C=C/c1ccco1)N=Nc1c(O)[nH]c2ccccc12	30.2*	34.0*	-0.5	34.8*	19.1	53.4*	40.2*	16.8*	64.8*	51.0*
S=c1[nH]nc(-c2ccco2)n1/N=C/C(Cl)=C/c1ccccc1	-0.5	-2.8	8.8	57.9*	25.6*	-0.3	51.7*	18.5*	/	/	PRMT1 inh conf=20.0
O=C(CSc1nnc(-c2cccc(Cl)c2)n1Cc1ccco1)c1ccc(F)cc1	0.7	-2.9	/	2.4	-3.1	-2.1	/	/	/	/
O=C(COC(=O)c1c2c(nc3ccccc13)/C(=C/c1ccco1)CC2)NC1CCCC1	14.3*	39.4*	8.8	67.7*	34.6*	45.0*	60.0*	34.0*	43.3*	31.9*	PRMT1 inh conf=27.8*
Cc1ccc(C(=O)O)cc1-c1ccc(/C=C2/NC(=O)N(c3ccccc3)C2=O)o1	14.0*	9.3	4.7	61.6*	19.6	43.0*	60.0*	22.0*	29.7*	10.7
FC(F)(F)c1ccccc1Cc1c(-c2ccco2)nc2ccc(Br)cn12	0.4	1.2	33.5*	39.3*	35.8*	17.6	5.5	2.4	/	/	PRMT1 inh conf=17.5
COC(=O)[C@]12C[C@H](CC(=O)NCc3cccc(C(F)(F)F)c3)C(=O)N(Cc3ccco3)C1=C[C@H](C1CCCC1)O[C@@H]2C	6.0	2.3	/	-1.4	-8.2	-0.4	/	/	/	/
C/C(=N\N=C(N)N)c1cc(Cl)ccc1Cl	2.0	-5.3	-4.0	5.5	1.4	3.9	/	/	/	/
O=C(C(=O)N1CCC(CNC(=O)c2sc3ccccc3c2Cl)CC1)c1cccs1	1.3	3.8	/	4.1	5.8	5.2	/	/	/	/
COC(=O)C1CN(Cc2cn(CCC3OCCO3)nn2)CCS(=O)(=O)N1Cc1ccc(F)cc1 (configuration not stated)	2.7	2.2	/	0.3	-4.0	12.9	/	/	/	/

Source: PubChem BioAssay
